# TbREL1 inh: TbREL1 inhibition, primary screen | P86926 | TbREL1 RNA ligation, FRET fluorescence | inhibition, % at 9.66 µM | 89,000 compounds, 0.49% hits;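 active means inhibition above the mean inhibition across all screened compounds plus 3 SD, cut at about 11% in these data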
# Target sequence (P86926 whole entry, looked up): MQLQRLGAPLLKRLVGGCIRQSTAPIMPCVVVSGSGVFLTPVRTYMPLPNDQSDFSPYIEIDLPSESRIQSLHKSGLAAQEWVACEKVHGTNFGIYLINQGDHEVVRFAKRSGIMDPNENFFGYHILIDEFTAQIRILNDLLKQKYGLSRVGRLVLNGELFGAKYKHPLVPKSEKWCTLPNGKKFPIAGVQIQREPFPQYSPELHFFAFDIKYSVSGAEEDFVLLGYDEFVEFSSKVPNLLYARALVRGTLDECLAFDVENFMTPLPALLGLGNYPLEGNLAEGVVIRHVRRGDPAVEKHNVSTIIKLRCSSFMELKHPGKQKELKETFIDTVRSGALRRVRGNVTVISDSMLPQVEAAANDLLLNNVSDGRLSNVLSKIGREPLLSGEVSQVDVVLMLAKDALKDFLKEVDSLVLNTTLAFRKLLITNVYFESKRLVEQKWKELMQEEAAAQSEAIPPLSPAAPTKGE
# TbREL1 confirm: TbREL1 inhibition, confirmation. 390 compounds, 37% hits. AID 1117282. TbREL1 RNA ligation, FRET fluorescence. shares compounds with TbREL1 inh. inhibition, % at 9.66 µM;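 active means mean inhibition across replicates above a set limit taken from the earlier primary screen, cut at about 11% in these data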
# A number is an active result; – = inactive. Shown is part of a subset that was picked to be rich in hits.
SMILES,TbREL1 inh,others
COc1cc2ccc(=O)oc2c(O[C@@H]2O[C@H](CO)[C@@H](O)[C@H](O)[C@H]2O)c1O,–,
N#CCSc1nccc(/C=C/c2ccccc2)n1,12,TbREL1 confirm=–
c1ccc(-c2ccccc2OCCOCCN2CCCCC2)cc1,–,
C#CCOCCOCCOCCNc1nc(N2CCN(C(=O)[C@H]([C@@H](C)CC)n3cc(CCCCN)nn3)CC2)nc(N2CCN(C(=O)[C@H](C)n3cc(CCC(=O)O)nn3)CC2)n1,–,
COc1c(O)cc2oc(-c3ccc(O)cc3)cc(=O)c2c1O,–,
O=C1N(CC[C@@H](O)c2ccccc2)CCC12CCC(c1ccccc1)CC2 (stereo not given in full),–,
COc1ccc(-c2nc(CN3CCN(c4cc(C)nc(C)c4)CC3)c(C)o2)c2ccccc12,15,TbREL1 confirm=–
COc1ccc(CN(CCN2CCOCC2)C(=O)c2cccc(F)c2F)cc1OC,–,
O=C(C[n+]1cc(-c2ccccc2)n2c1CCC2)c1cccs1,–,
C(=C\c1ccccc1)/CSc1nc2ncccc2[nH]1,–,
CN1CCCCC(NC(=O)C2CCCCC2)C1=O (stereo not given),–,
CCN(CC)C(=O)Cn1c2ccccc2c2nc3n(c(=O)c21)CCS3,–,
Cc1ccc(C(=O)NCCN2C(=O)C3C4C=CC(C4)C3C2=O)cc1 (stereo not given),–,
Cc1cccc(NC(=O)CSc2nnc(-c3cccnc3)n2Cc2ccco2)c1C,–,
CCC(C)(C)C(=O)N1CCC(C(=O)NC2CCCc3ccccc32)CC1 (stereo not given),–,
CCN(Cc1ccccc1)S(=O)(=O)c1ccc(C(=O)N(CCCN(C)C)c2nc3cc(C)cc(C)c3s2)cc1,14.8,TbREL1 confirm=–
COc1cc2nc(N(CCCN(C)C)C(=O)c3ccc(S(=O)(=O)N4CCc5ccccc5C4)cc3)sc2cc1OC,–,
O=C(CSc1nnc(NC(=O)c2ccco2)s1)Nc1ccc(F)cc1,–,
O=C(NCc1ccco1)O[C@H]1CC[C@@]23CCCN2C(=O)CCC[C@H]3C1,–,
Cc1ccc(Cn2cc(/C=C/C(=O)O)c(-c3ccccc3)n2)cc1,–,
N#C/C(=C/c1ccc(O)c(O)c1)C(=O)NCc1ccc(Cl)cc1,46,TbREL1 confirm=–
Cc1cccc(CN[C@@H]2CC[C@@]34CCCN3C(=O)CCC[C@H]4C2)c1,–,
Cc1nn(-c2ccccc2)c2sc(C(=O)NCCc3ccc(Cl)cc3)cc12,–,
COc1ccc(N2CCN(CCCNC(=O)CCc3cccc(F)c3)CC2)cc1,–,
CC(C)COc1ccc(-c2csc(N3CCC(C(N)=O)CC3)n2)cc1,–,
SMILES,TbREL1 inh,others
CCn1c(NC(=O)c2ccc(C)cc2)c2ccccc2nc1=O,–,
COc1cc(C(=O)/C=C/c2cccnc2)c([N+](=O)[O-])cc1OC,–,
O=C(O)CCCNC(=O)Cc1ccccc1,17,TbREL1 confirm=–
O=C(/C=C/c1cccnc1)c1ccc([N+](=O)[O-])cc1,11,TbREL1 confirm=–
O=C(Nc1ccc(Cl)c(Cl)c1)C1CCN(c2ncccn2)CC1,–,
C[C@@H]1CN([C@@H](C)CN(C)C)C(=O)c2cc(NC(=O)Nc3ccccc3)ccc2O[C@@H](C)CCCCO[C@H]1CN(C)S(=O)(=O)c1ccc(F)cc1,–,
Cc1ccc(C(=O)C2COC(=O)C2)cc1 (stereo not given),20,TbREL1 confirm=–
CN(C)CCOCCOc1ccccc1-c1ccccc1,15,TbREL1 confirm=–
Cc1ccc(OCc2nnc(SCC(=O)Nc3ccc(S(=O)(=O)Nc4cc(C)nc(C)n4)cc3)n2Cc2ccco2)cc1,–,
CN(C)CCCN(C(=O)c1ccc(S(=O)(=O)N2CCCCCC2)cc1)c1nc2c(F)cccc2s1,–,
CC1CCN(c2ccc(C(=O)O)cc2NS(=O)(=O)c2ccccc2[N+](=O)[O-])CC1,–,
CC(C)c1cc(C(=O)NCc2ccco2)no1,–,
O=C(Cc1ccccc1)Nc1nnc(-c2cccnc2)s1,–,
O=C(N1CCC(Cc2ccccc2)CC1)n1ncc(C(O)(c2ccccc2)c2ccccc2)n1,–,
O=C1CCC[C@H]2[C@@H](Cc3ccccc3)[C@@H](O)CC[C@]23CCCN13,–,
CCC(=O)OCCCN1CCC2(CCCCC2)C1=O,–,
Cc1ccc(-c2nn(-c3ccccc3)cc2/C=C/C(=O)O)o1,11.1,TbREL1 confirm=–
COc1ccc(CCNC(=O)C2CCCN(Cc3nc(-c4ccccc4C)oc3C)C2)cc1OC (stereo not given),–,
CCC[C@H]1[C@@H](OC(=O)NC(CC)CC)CC[C@@]23CCCN2C(=O)CCC[C@@H]13,–,
COC(=O)[C@]12C[C@H](CC(=O)N3CCCC3)C(=O)N(Cc3cccc4ccccc34)C1=C[C@H](C(C)(C)C)O[C@@H]2C,–,
CCCCCc1ccc(-c2n[nH]c(=O)c3ccccc23)cc1,–,
